# Results taken from PubChem BioAssay AID1985 (Southern Research Specialized Biocontainment Screening …, 2009).
# Screen size: about 2,300 compounds; about 1,000 (43%) were called active. How the calls were made is not given here. The set was probably picked from earlier hits. The list shows a part of the results. Potency and affinity values are given separately.
# Assay: PhoP regulon inhibitor project modified counter assay, GFP fluorescence readout, dose response (AID 1985)
# Details: S. Typhi, 4 h; series mostly up to 150 µM; inhibition: at the top concentration
row,SMILES,inhibition
1,COc1cc(CNC(=O)CCC(=O)N2C[C@H]3C[C@H](C2)c2cccc(=O)n2C3)cc(OC)c1OC,-15.7% (inactive)
2,Cc1ccc(/C=N/NC(=O)CSc2nc3ccccc3n2C)s1,7.39% (inactive)
3,CC(C)c1ccc(NC(=O)CSc2nnc(-c3ccccn3)n2C)cc1,1.9% (inactive)
4,COc1ccccc1C(=O)NNC1=C(C(=O)C(F)(F)F)CCC1,22% (inactive)
5,COc1nc(N(C#N)CC(N)=O)nc(N2CCCC2)n1,-14.6% (inactive)
6,CC1CCN(CC(CS(=O)(=O)c2ccc([N+](=O)[O-])cc2)N2CCC(C)CC2)CC1 (stereo not given),-27.2% (inactive)
7,O=c1c2cnn(-c3ccccc3)c2ncn1CCc1ccccc1,16.9% (inactive)
8,COc1cccc(-c2nc(CS(=O)CC(=O)NCCCOC(C)C)c(C)o2)c1 (stereo not given),-17.2% (inactive)
9,O=C(N/N=C/c1ccc(N2CCCC2)c([N+](=O)[O-])c1)c1cccnc1,19.8% (inactive)
10,Cc1ccsc1/C=N/NC(=O)c1ccncc1,3.21% (inactive)
11,Cc1cc(C)n(-c2nc3ccccc3nc2N2CCN(C(=O)c3ccc(F)cc3)CC2)n1,-26.8% (inactive)
12,CSc1nnc(-c2cccc(NC(=S)NN)c2)o1,-45.2% (inactive)
13,Cc1cccc(-n2ccnc2CN2CCN(C3CCCC3)C(CCO)C2)c1 (stereo not given),5.03% (inactive)
14,C[N+](C)(CCCCCC[N+](C)(C)CCCN1C(=O)c2cccc3cccc(c23)C1=O)CCCN1C(=O)c2cccc3cccc(c23)C1=O,15.2% (inactive)
15,O=C(c1ccccc1F)N1C(=O)c2cccc3cccc1c23,1.1% (inactive)
16,Cc1ccc(-c2[nH]ncc2/C=N/n2c(C)nc3ccccc3c2=O)cc1,24.4% (inactive)
17,Cc1ccc(/C=N/n2c(C)nc3ccccc3c2=O)s1,-5.95% (inactive)
18,CCc1ccccc1NC(=O)c1onc(C)c1Cl,-34.5% (inactive)
19,Cc1onc(-c2ccccc2Cl)c1C(=O)NNC(=O)C1CCN(Cc2ccccc2)CC1,-13.4% (inactive)
20,CCCN(CCC)CCNC(=O)C1CCN(Cc2nc(-c3ccc(Cl)cc3)oc2C)CC1,29.4% (inactive)
21,O=C(/C=C/c1ccccc1)NC(=S)N1CCSCC1,-10.6% (inactive)
22,O=C(/C=C/c1ccccc1)OCc1cnc(Cl)s1,-4.85% (inactive)
23,COC(=O)c1cc2nc(-c3ccccc3)cc(C)n2n1,14.7% (inactive)

row,SMILES,inhibition
1,CCC(C)n1c(SCC(=O)NCc2ccco2)nnc1-c1cccc(S(=O)(=O)N2CCOCC2)c1 (stereo not given),15.2% (inactive)
2,COC(=O)c1ccccc1NC(=O)CSc1ncn[nH]1,-15.8% (inactive)
3,CSc1cccc(NC(=O)/C=C/c2ccco2)c1,23.1% (inactive)
4,COc1cccc(C(=O)Nc2cccc(SC)c2)c1,8.22% (inactive)
5,Cc1ccc(-c2c[n+](Cc3ccc(Cl)c(Cl)c3)c3n2CCC3)cc1,-16.3% (inactive)
6,CC1CCCC(NC(=O)COC(=O)Cc2c[nH]c3ccccc23)C1C (stereo not given),-10.8% (inactive)
7,CCC(=O)Nc1nc(C)c(C(=O)N2CCCCC2)s1,8.55% (inactive)
8,O=C(N/N=C/c1cccnc1)c1ccc(F)cc1,2.11% (inactive)
9,CC(/C=C\c1cccnc1)=C/C(=O)O,1.58% (inactive)
10,Cc1ccc(C(C)C)c(OCCNC(=O)c2ccccc2O)c1,29.6% (inactive)
11,O=C(Nc1ncccc1O)c1c(O)c2ccccc2[nH]c1=O,17.4% (inactive)
12,CCC(Sc1nccn1C)C(=O)Nc1nnc(C)s1 (stereo not given),-7.61% (inactive)
13,Cc1ccc(-c2noc(CN3CCCCC3)n2)cc1,-29.6% (inactive)
14,OCCN1CCN(Cc2cc(Cl)c3cccnc3c2O)CC1,39.2% (inactive)
15,Cc1nc(N2CCOCC2)c2c(C)c(C(=O)Nc3ccccc3C(F)(F)F)sc2n1,21.2% (inactive)
16,O=c1c2ccccc2nc(COc2ccccc2)n1/N=C/c1ccc(O)cc1O,15.7% (inactive)
17,CCn1c(SCC(=O)Nc2oc(-c3ccccc3)c(-c3ccccc3)c2C#N)nnc1-c1ccco1,30% (inactive)
18,CCCC(CCC)C(=O)NCCN1CCOCC1,-18.2% (inactive)
19,COc1cccc(-c2ccc(SCc3ccccn3)nn2)c1,-17.4% (inactive)
20,Fc1ccc(/C=N/Nc2nc3ccccc3[nH]2)cc1F,21.8% (inactive)
21,CC1CCN(CCOCCOc2ccc(Br)cc2Cl)CC1,21.5% (inactive)
22,COC(=O)c1cc2sccc2n1Cc1nc(-c2ccc(OC)cc2)oc1C,-9.46% (inactive)
23,Oc1c(CN2CCN(c3ccccn3)CC2)cc(Cl)c2cccnc12,6.65% (inactive)

row,SMILES,inhibition
1,Cc1cc2cc(CNC(=O)C(C)Oc3ccccc3)ccc2n1C (stereo not given),-17.3% (inactive)
2,CNCCCC1c2ccccc2C=Cc2ccccc21,37.2% (inactive)
3,COc1cc(OC)c(C2CC(=O)N3CN(c4ccccc4)CSC3=C2C#N)cc1OC (stereo not given),0.55% (inactive)
4,COc1ccccc1-c1nc(C(F)(F)F)c(OC)o1,-6.77% (inactive)
5,Cc1nc(C)c(-c2ccc(SCc3ccccc3F)nn2)s1,-17.5% (inactive)
6,NC(=O)c1cc(S(=O)(=O)Nc2cccc(F)c2)co1,23.2% (inactive)
7,Cc1c(/C=N/NC(=O)c2sc3ccccc3c2Cl)cnn1C,12.1% (inactive)
8,O=C(NC1=NCCS1)c1cccc2ccccc12,-30.7% (inactive)
9,CCn1ncc(/C=N\NC(=O)c2csc3ccccc23)c1C,-13.8% (inactive)
10,COc1ccc(C(=O)N/N=C/c2cccnc2)cc1,32.4% (inactive)
11,O=C(NC1CC1)C1CCN(C2CCN(C(=O)Cc3ccc(F)cc3)CC2)CC1,-0.34% (inactive)
12,CN1C(=O)N2CN(C3CCCCC3)CN3C(=O)N(C)C1C23 (stereo not given),26.2% (inactive)
13,CCn1nccc1C(=O)Nc1cc(Cl)cc(Cl)c1,14.2% (inactive)
14,O=C(CCN1CCN(c2ccccc2)CC1)c1ccc(Cl)cc1,27% (inactive)
15,O=C(C[n+]1cn(C(F)F)c2ccccc21)c1ccc(Br)cc1,-42.7% (inactive)
16,COc1ccc(C(=O)N2CCN(C(=O)Cc3ccccc3)CC2)cc1OC,-8.35% (inactive)
17,CCOC(=O)N1CCN(CCC(=O)c2ccc(Br)cc2)CC1,36.8% (inactive)
18,O=C(CCN1CCC(c2ccccc2)C1)c1ccc2c(c1)OCCO2 (stereo not given),-0.06% (inactive)
19,O=C(c1cccs1)N1CCC(N2CCN(c3ccccc3)CC2)CC1,0.94% (inactive)
20,CCOC(=O)N1CCN(CC(=O)Nc2ccc(F)cc2F)CC1,-11% (inactive)
21,O=c1[nH]n(-c2ccccc2)c(=O)c2ccccc12,25.6% (inactive)
22,CCOc1ccc(S(=O)(=O)N2CCC(C(=O)NCCN3CCOCC3)CC2)cc1C,10.5% (inactive)
23,O=c1c2ccccc2ncn1Cc1ccc(Cl)cc1,-17.5% (inactive)

row,SMILES,inhibition
1,CCc1ccc(C(=O)CC2(O)C(=O)N(CN3CCOCC3)c3ccccc32)cc1 (stereo not given),19.9% (inactive)
2,CC(=O)C1=C(O)C(=O)N(CCN2CCOCC2)C1c1ccccc1 (stereo not given),6.14% (inactive)
3,CCC[C@H](CN[C@@H](CNC)[C@H](C)CC)NCCc1cc(C(F)(F)F)cc(C(F)(F)F)c1,-3.97% (inactive)
4,O=C(COC(=O)/C=C/c1cccc(C(F)(F)F)c1)NCc1ccccc1,-28.6% (inactive)
5,COc1cc2c3cc1Oc1cc(ccc1O)C[C@@H]1c4c(cc(OC)c(O)c4Oc4ccc(cc4)C[C@H]3N(C)CC2)CCN1C,3.53% (inactive)
6,Cc1ccc(C(C[N+](=O)[O-])n2nc(C)cc2C)cc1 (stereo not given),35% [at 75 µM] (inactive)
7,CCN1C(=O)NC(c2ccccc2)C1=O (stereo not given),18% (inactive)
8,CCN(CC)CCCCCCCCOC(=O)c1cc(OC)c(OC)c(OC)c1,-1.68% (inactive)
9,COc1cc(C(c2nnnn2C2CCCC2)N2CCN(C)CC2)cc(OC)c1OC (stereo not given),2.81% (inactive)
10,O=S1(=O)CC=C(CSc2nc3ccccc3[nH]2)C1,-9.82% (inactive)
11,Cc1ccc(-n2[nH]c(C)c(C=NCc3ccncc3)c2=O)cc1,-15.4% (inactive)
12,Cc1ccnc(NS(=O)(=O)c2ccc(N=CC3=C(O)CC(C)(C)CC3=O)cc2)n1,33.4% (inactive)
13,CCC(Oc1ccccc1)C(=O)Nc1nnc(S(=O)(=O)N2CCCCC2)s1 (stereo not given),-6.86% (inactive)
14,CCOc1ccc(C2CC(=O)NC(SCC(=O)OC)=C2C#N)cc1 (stereo not given),9.67% (inactive)
15,COc1ccc(-c2cc(C(=O)Nc3ccc(S(=O)(=O)Nc4onc(C)c4C)cc3)c3ccccc3n2)cc1OC,9.88% (inactive)
16,CCC(CC)C(=O)NCCc1cc2ccc(C)cc2[nH]c1=O,-11.5% (inactive)
17,O=Cc1ccc(N2CCCCCC2)cc1,-1.36% (inactive)
18,CCOC(=O)C1=C(C)NC(SCC(N)=O)=C(C#N)C1c1ccncc1 (stereo not given),-2.55% (inactive)
19,COc1ccccc1C(=O)N1CC2(C)CC1CC(C)(C)C2 (stereo not given),-17.9% (inactive)
20,COc1ccc(Cl)cc1-c1n[nH]c(=S)o1,22.8% (inactive)
21,COc1ccc(-c2nnn(-c3ccc(Cl)cc3Cl)c2N)cc1,18.2% (inactive)
22,Clc1ccc(/C=C/c2ncc[nH]2)c(Cl)c1,-14.2% (inactive)
23,Clc1ccc2nc(N3CCCCC3)[nH]c2c1,36.1% (inactive)

row,SMILES,inhibition
1,CN(C)C(CNc1ccc([N+](=O)[O-])cc1C#N)c1ccccc1 (stereo not given),0.73% (inactive)
2,CCN1CCN(Cc2ccc(NC(=O)c3ccc(C)c(NC(=O)C(=O)c4c[nH]c5ccccc45)c3)cc2C(F)(F)F)CC1,22.5% (inactive)
3,COc1ccc(C(=O)C2CCN(CC(=O)Nc3cc(C)cc(C)c3)CC2)cc1,5.89% (inactive)
4,O=C(CSC1=NCCS1)Nc1nc2c(s1)CCCC2,-5.66% (inactive)
5,COc1ccc(CC(=O)Nc2ncc([N+](=O)[O-])s2)cc1OC,37.9% (inactive)
6,Cc1ccc(CNC(=O)CCC(=O)Nc2nnc(C)s2)cc1,6.87% (inactive)
7,O=C(c1cc2c(s1)-c1ccccc1S(=O)(=O)C2)N1CCN(Cc2ccccc2)CC1,4.65% (inactive)
8,COc1cccc(OC)c1C(=O)Nc1ccc(N2CCN(S(C)(=O)=O)CC2)cc1,8.9% (inactive)
9,COCc1ccc(C(=O)Nc2ccc(C(=O)O)cc2)o1,28.9% (inactive)
10,COC(=O)C1=C(C)N(C2CCCC2)C(=O)C1(NC(C)=O)C(F)(F)F (stereo not given),-18.9% (inactive)
11,NC(=O)c1cc(C(=O)c2cccc(Cl)c2Cl)c[nH]1,24.7% (inactive)
12,Cc1cnc(C(=O)Nc2nnc(C)s2)cn1,14.5% (inactive)
13,O=C1C=C(Nc2ccccc2O)c2ccccc2C1=O,31.8% (inactive)
14,CCCCOc1ccc(CN2CCC(O)CC2)cc1,17.8% (inactive)
15,CCCCCCOc1ccc(N2C(=O)CC(SC(=NCC)NCC)C2=O)cc1 (stereo not given),2.18% (inactive)
16,O=C1NC(=S)S/C1=C1\Sc2ccccc2N1CCCS(=O)(=O)O,2.35% (inactive)
17,CN(C)CCCN1c2ccccc2Sc2ccc(C(F)(F)F)cc21,30.6% (inactive)
18,Cc1ccc(C)c(NC(=O)c2ccccc2O)c1,-7.11% (inactive)
19,O=C(Cc1ccc(F)cc1)NC1CCCC1,12.7% (inactive)
20,Cc1ccc(C)c(OCc2ccc(C(=O)NN)o2)c1,27.3% (inactive)
21,O=C(NC1CCCCC1)c1ccc(S(=O)(=O)NCc2cccnc2)cc1,-17.7% (inactive)
22,Cn1ncc(N=Cc2ccccc2O)c1C(=O)N1CCOCC1,-12.2% (inactive)
23,Cc1nc(-c2ccc(C(=O)N3CCOCC3)cc2)cs1,10.6% (inactive)
